The values that follow come from the supplement of paper PMC9135407.

“And” between values parts separate entries of the source, which are not always exact repeats. Equal entries are not always repeated. Structures can show the parent of a compound that is named as a salt. The whole screen tested about 5,800 compounds, of which about 620 (11%) showed activity. The sample holds actives, similar compounds and a random draw of the others, so the mix is not that of the screen. Unmarked numbers belong to inactive results.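 How the source made its calls: active = score above a cut-off or among the top three wells of a plate; in these data no inactive exceeds 0.85.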 A value given as a limit tells only on which side of the number the result lay.

The assay relates to primary human hepatic stellate cells (donor 1). The assay is described as follows: scaled lipid accumulation score (0 = DMSO-like, 1 = nortriptyline-like); higher = stronger HSC inactivation (lipid re-accumulation), active = hit call of the paper. The following applies: 48 h.
Setting [1] is: library stock concentration: 10 mM.
[2] abbreviates: library stock concentration: 1 mM.
[3] abbreviates: library stock concentration: 3.33 mM.
Where [4] appears, read: library stock concentration: 5.3 mM.

Take `OCCOCCN1CCN(C(c2ccccc2)c2ccc(Cl)cc2)CC1` (stereo not given) [Hydroxyzine dihydrochloride]: the “scaled lipid accumulation score” value was 0.453.
Consider `Cl.Clc1ccc(CCCOCCCN2CCCCC2)cc1`, for which the “scaled lipid accumulation score” value under setting [1] was 1.05 (active).
As for `CCCCC[C@H](O)/C=C/[C@@H]1[C@@H](C/C=C\CCCC(=O)NCCO)[C@@H](O)C[C@H]1O` [Prostaglandin F2.alpha. Ethanolamide], the “scaled lipid accumulation score” value under setting [2] is no more than 0.
Regarding `Nc1ncnc2c1ncn2[C@@H]1O[C@H](CO)C[C@@H]1O` [3'-deoxydenosine], the “scaled lipid accumulation score” value under setting [1] was no more than 0.
Still for that read-out and setting: then `CC(C)(C)NCC(O)c1ccc(O)c(CO)c1` (racemic) [Albuterol (+/-)], with 0.068; and `CO/N=C(\C(=O)N[C@@H]1C(=O)N2C(C(=O)O)=C(CSc3nnnn3C)CS[C@H]12)c1csc(N)n1`, with no more than 0.
For `CC(C)=CCCC(C)(OC1OC(COC2OCC(O)C(O)C2O)C(O)C(O)C1O)C1CCC2(C)C1C(O)CC1C3(C)CCC(OC4OC(CO)C(O)C(O)C4O)C(C)(C)C3CCC12C` (stereo not given) [Gynostemma Extract], the “scaled lipid accumulation score” value by setting is: under setting [3], 0.01; under setting [1], no more than 0.
For `O=C(CCCN1CCC(O)(c2ccc(Br)cc2)CC1)c1ccc(F)cc1` [Bromperidol], the “scaled lipid accumulation score” value was 0.632. Further, where the note is “library stock concentration: 4.8 mM”, the “scaled lipid accumulation score” value was 0.429.
With `Cl.O=C(CCCN1CCC(O)(c2cccc(C(F)(F)F)c2)CC1)c1ccc(F)cc1` [Trifluperidol hydrochloride], the “scaled lipid accumulation score” value under setting [1] was 0.88 (active).
Turning to `O=C(CCCN1CCC(O)(c2ccc(Cl)cc2)CC1)c1ccc(F)cc1` [Haloperidol HCl], the “scaled lipid accumulation score” value under setting [4] is 0.419.
With `O=C(CCCN1CCC(O)(c2cccc(C(F)(F)F)c2)CC1)c1ccc(F)cc1` [Trifluperidol 2HCl], for the setting “library stock concentration: 4.9 mM”, the “scaled lipid accumulation score” value was 0.327.
Take `O=C(CCCN1CCC(O)(c2ccc(Cl)cc2)CC1)c1ccc(F)cc1` [Haloperidol] [listing 1 of 2 here]: the “scaled lipid accumulation score” value was 0.589. The “scaled lipid accumulation score” value under setting [3] was 0.302. Also, the “scaled lipid accumulation score” value under setting [4] was 0.447. Moreover, the “scaled lipid accumulation score” value under setting [1] was 0.787 and 0.814 and 0.297.
Regarding `O=C(CCCN1CCC(O)(c2ccc(Cl)cc2)CC1)c1ccc(F)cc1` [Haloperidol hydrochloride], the “scaled lipid accumulation score” value under setting [1] was 0.78.
For `NC(=O)C1(N2CCCCC2)CCN(CCCC(=O)c2ccc(F)cc2)CC1`, under setting [1], the “scaled lipid accumulation score” value is no more than 0.
`O=C(CCCN1CCC(O)(c2ccc(Cl)cc2)CC1)c1ccc(F)cc1` [Haloperidol] [listing 2 of 2 here]: under setting [1], the “scaled lipid accumulation score” value was 1.12 (active).
For the compound `COc1ccc(C2(CNC(=O)c3ccc(NC(=O)c4ccco4)cc3)CCOCC2)cc1`, the “scaled lipid accumulation score” value by setting is: (library stock concentration: 80 uM) no more than 0; (library stock concentration: 400 uM) no more than 0; (library stock concentration: 2 mM) no more than 0; under setting [1], no more than 0.
On to `CCCCC[C@H](O)/C=C/[C@@H]1[C@@H](C/C=C\CCCCO)[C@@H](O)C[C@H]1O` [Prostaglandin F2.alpha. Alcohol], for which the “scaled lipid accumulation score” value under setting [2] is no more than 0.
On to `CCCn1c(=O)c2[nH]c(-c3ccc(S(=O)(=O)O)cc3)nc2n(CCC)c1=O` [1,3-Dipropyl-8-p-sulfophenylxanthine], for which the “scaled lipid accumulation score” value under setting [1] is 0.108.
For the compound `CC1=C(C(=O)OC(C)C)C(c2cccc([N+](=O)[O-])c2)C(C(=O)OC2CN(C(c3ccccc3)c3ccccc3)C2)=C(N)N1` (stereo not given) [Azelnidipine], the “scaled lipid accumulation score” value is, setting by setting: under setting [3], 0.061; under setting [1], 0.189.
Turning to `O=C(CCC/C=C\C[C@@H]1[C@@H](/C=C/[C@@H](O)CCc2ccccc2)[C@H](O)C[C@@H]1O)NC(CO)CO` [17-phenyl trinor Prostaglandin F2.alpha. serinol amide], the “scaled lipid accumulation score” value under setting [2] was 0.062.
As to `COCCOc1nc(-c2ccc(Cl)c(Cl)c2)n(-c2ccc(NC(=O)CCl)cc2)n1` [MI-2 (MALT1 inhibitor)], the “scaled lipid accumulation score” value is, setting by setting: under setting [3], 0.584; under setting [1], 0.62.
On to `COc1ccc(NC(=O)c2cc(OCCCN(C)C)nn2Cc2ccccc2)cc1.Cl` [CFM 1571 hydrochloride], for which, under setting [1], the “scaled lipid accumulation score” value was 1.11 (active).
In the case of `COc1cc(NC(=O)c2ccccn2)ccc1Cl`, the “scaled lipid accumulation score” value under setting [3] was no more than 0 and the “scaled lipid accumulation score” value under setting [1] was no more than 0.
`O=C(O)CCC/C=C\CC1C(O)CC(O)C1/C=C/C(O)COc1cccc(Cl)c1` (stereo not given): under setting [1], the “scaled lipid accumulation score” value was no more than -0.001.
With `O=C(O)CCC/C=C\CC1C(O)CC(O)C1/C=C/C(O)COc1cccc(Cl)c1` (stereo not given) [Cloprostenol], the “scaled lipid accumulation score” value under setting [2] was no more than -0.021.
As to `CC1CC(OC(=O)C(O)c2ccccc2)CC(C)(C)N1C` (stereo not given) [Eucatropine hydrochloride], the “scaled lipid accumulation score” value was no more than 0. The “scaled lipid accumulation score” value (library stock concentration: 6.1 mM) was no more than -0.001. Further, under setting [1], the “scaled lipid accumulation score” value was no more than 0.
As to `CC1O[C@H](O[C@]2(O[C@H]3CC[C@@]4(C)C(=CC[C@H]5[C@@H]6C[C@H]7[C@H]([C@H](C)[C@H]8CC[C@H](C)CN87)[C@@]6(C)CC[C@@H]54)C3)C[C@@H](O[C@@H]3OC(CO)[C@@H](O)[C@@H](O)C3O)[C@@H](O)C(CO)O2)C(O)[C@@H](O)[C@H]1O` (stereo partly drawn) [Solanine alpha], the “scaled lipid accumulation score” value is no more than 0.
